A selection: hits, their analogues and other compounds. The true share with any hit is near 15%.
DT40 TDP1 CPT: growth inhibition of DT40 Tdp1-/-;hTDP1 cells with camptothecin (screen for TDP1 inhibitors). chicken DT40 Tdp1-/-;hTDP1 cells + 20 nM CPT, ATP luminescence, 48 h. Potency, µM (doses to about 46.2 µM), for the others: at the highest dose activity change, negative = growth inhibition, hits mostly inhibitors. 420,000 tested, 12% active; note: nearly all actives have a fitted effect of over 55% in size
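Chicken DT40 Tdp1-/- cells complemented with human TDP1, 400 cells/well, exposed to compounds plus 20 nM camptothecin for at least 48 h at 37 C; viability read as ATP content by CellTiter-Glo luminescence.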
RORg inh: inhibitors of mouse ROR gamma transcriptional activity; Potency, µM (highest dose often 53.6 µM), inactives show at the highest dose activity change, negative = inhibition, actives largely listed as inhibitors; AID 2551; 310,000 tested, 5.4% active; Drosophila S2 Gal4-RORgamma UAS-luciferase reporter, 20 h; P51450; note: nearly all actives have a fitted effect of over 60% in size
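ROR gamma transcriptional activity was tracked as Gal4-UAS luciferase output in stably transfected Drosophila Schneider cells, with compound added 1 hr before 700 uM copper sulfate induction and a 20 hr ambient-temperature incubation.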
ELG1 repair inh: ELG1-dependent DNA repair inhibition | HEK293T ELG1-luciferase reporter, luminescence, 16 h; DNA damage induced by 5-fluorouridine | Potency, µM (titrated, usually from 46.1 µM), inactives show at the top dose activity change, negative = inhibition, actives largely listed as inhibitors | 330,000 tested, 2.3% active; note: nearly all actives have a fitted effect of over 55% in size
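Overnight (16 hr) co-exposure of 2,000 cells/well to 5-fluorouridine and compound at 37 °C preceded detection. Luciferase was quantified via ONE-Glo luminescence; loss of signal denotes inhibition.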
TDP1 cell noCPT: qHTS for Inhibitors of human tyrosyl-DNA phosphodiesterase 1 (TDP1): qHTS in cells in absence of CPT. Potency, µM (doses to about 46.2 µM), for the others: at the top dose activity change, negative = growth inhibition, hits mostly inhibitors. DT40 Tdp1-/- hTDP1 cells, no CPT, ATP luminescence, 48 h. 420,000 tested, 15% active; note: nearly all actives have a fitted effect of over 55% in size
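Readout: luminescence from CellTiter-Glo after 30 min in the dark at RT. Cells: DT40 Tdp1-/- with stable hTDP1, 400/well. Exposure: compounds alone, ≥48 hr, 37 °C.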
12-LOX inh: blocks human arachidonate 12S-lipoxygenase; P18054; purified 12hLO, xylenol orange hydroperoxide absorbance; Potency, µM (top dose mostly 108 µM), for the others: top-dose activity change, negative = inhibition, hits mostly inhibitors; 580,000 tested, 1.1% active; AID 1671190
Target sequence (P18054 whole entry, looked up): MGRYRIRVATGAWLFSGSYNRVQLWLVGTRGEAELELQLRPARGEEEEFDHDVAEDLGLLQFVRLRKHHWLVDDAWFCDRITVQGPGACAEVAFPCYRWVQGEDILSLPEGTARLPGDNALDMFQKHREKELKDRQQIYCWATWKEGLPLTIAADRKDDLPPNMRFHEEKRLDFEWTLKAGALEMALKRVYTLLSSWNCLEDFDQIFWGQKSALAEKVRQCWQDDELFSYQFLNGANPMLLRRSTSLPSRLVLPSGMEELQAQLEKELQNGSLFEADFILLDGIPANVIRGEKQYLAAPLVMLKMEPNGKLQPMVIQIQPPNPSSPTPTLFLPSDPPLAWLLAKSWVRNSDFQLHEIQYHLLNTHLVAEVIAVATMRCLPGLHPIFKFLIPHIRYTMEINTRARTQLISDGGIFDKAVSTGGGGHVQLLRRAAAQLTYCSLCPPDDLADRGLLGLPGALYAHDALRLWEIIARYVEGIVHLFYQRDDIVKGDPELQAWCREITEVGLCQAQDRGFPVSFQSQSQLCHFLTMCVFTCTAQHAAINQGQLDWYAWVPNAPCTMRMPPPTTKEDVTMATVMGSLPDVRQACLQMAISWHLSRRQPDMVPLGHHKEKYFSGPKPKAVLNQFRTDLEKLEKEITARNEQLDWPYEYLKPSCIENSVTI
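Purified human 12hLO at 150 nM in 25 mM Hepes, 0.01% Triton X-100, pH 7.0, preincubated 15 min at room temperature with compound. Reaction started with 40 uM arachidonic acid, 30 min at room temperature. Hydroperoxide measured by Fe-xylenol orange, 573/405 nm absorbance ratio.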
Gal4-VP16 FLuc: Gal4-VP16 reporter inhibition counter-screen; Potency, µM (top dose mostly 53.6 µM), inactives show top-dose activity, negative = inhibition, actives largely listed as inhibitors; AID 2546; Drosophila S2 Gal4-VP16 UAS-luciferase, luminescence, 20 h; 310,000 tested, 3.5% active;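 note: Gal4-VP16 expression switched on by copper sulfate through the metallothionein promoter; nearly all actives have a fitted effect of over 50% in size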
Starred values were filed as active, the others as inactive; [ ] = another dose, or the depositor's remark. Calls come from the whole dose curve; as a rule, active = well fitted curve in the direction sought with a large enough effect; inconclusive = small, poorly fitted or top-dose-only effect, or another doubt; inactive = no such curve, though single readings can be large; an effect the other way counts as inactive or inconclusive. % is set by controls: 0 for no effect and ±100 for the full control effect; potency is the fitted concentration of half-maximal effect.

CCN(CC)c1ccc(S(=O)(=O)N2CCOCC2)cc1NC(=O)CNCc1ccccc1 was read as DT40 TDP1 CPT inconclusive, RORg inh 2%, ELG1 repair inh -27%, TDP1 cell noCPT 21µM*, 12-LOX inh 17% and Gal4-VP16 FLuc 3%.
For CN(C)CCCNC(=O)Cn1c(-c2ccccc2)cc2ccccc21 the results were 12-LOX inh -5%.
COc1cccc(CN(C)C(=O)COc2ccc(C(=O)c3ccc(Cl)cc3)cc2)c1OC was read as DT40 TDP1 CPT inconclusive, RORg inh -12%, ELG1 repair inh 6%, TDP1 cell noCPT 23µM*, 12-LOX inh 11% and Gal4-VP16 FLuc 2%.
`CCc1oc2cc(O)ccc2c(=O)c1-c1ccccc1OC` gave 12-LOX inh -30%.
Screening Cc1ccc(C(C)(O)c2nc3ccccc3s2)c(C)c1 (centres undefined) returned 12-LOX inh 0%[57.4 µM].
`CCN(CC)C(=O)Cn1cc(SCC(=O)Nc2ccc(C)cc2)c2ccccc21` gave DT40 TDP1 CPT inconclusive, TDP1 cell noCPT 26µM* and 12-LOX inh -25%.
For Cc1nc(-c2ccccc2F)sc1C(=O)N1CCC(C(=O)O)CC1 the results were 12-LOX inh 1%.
`Cc1ccc(/C=C2\CCOC2=O)cc1` gave DT40 TDP1 CPT -5%, RORg inh 17%, ELG1 repair inh inconclusive, TDP1 cell noCPT -13%, 12-LOX inh -13% and Gal4-VP16 FLuc -2%.
`CCOC(=O)N1CCC(NS(=O)(=O)c2ccc(C)c(Cl)c2)CC1` gave DT40 TDP1 CPT inconclusive, RORg inh 26%, ELG1 repair inh 16µM*, TDP1 cell noCPT 6.5µM*, 12-LOX inh 167% and Gal4-VP16 FLuc 2%.
Screening Cc1ccc(NC(=O)C2C(C(=O)O)C3C=CC2C32CC2)cc1 (centres undefined) returned DT40 TDP1 CPT 3%, RORg inh -1%, ELG1 repair inh inconclusive, TDP1 cell noCPT -16%, 12-LOX inh 0% and Gal4-VP16 FLuc -8%.
Screening NC(=O)c1ccccc1NC(=O)/C=C/c1c(Cl)cccc1Cl returned DT40 TDP1 CPT inconclusive, RORg inh -14%, ELG1 repair inh inconclusive, TDP1 cell noCPT 18µM*, 12-LOX inh 0% and Gal4-VP16 FLuc -3%.
C[C@H]1[C@@H]2[C@@H](O)[C@H]([C@H](C)C(=O)N3CCCCC3)CC[C@@]2(C)CC[C@@H]1NC(=O)c1cncnc1 was read as 12-LOX inh -18%.
Screening COc1cccc(C(=O)NC[C@@H]2CC[C@H]3C[C@@H]2C3(C)C)c1 returned 12-LOX inh -4%[176 µM].
O=C(CSc1ccc2nnc(-c3ccc(F)cc3)n2n1)N1CCCc2ccccc21 was read as DT40 TDP1 CPT 18µM*, RORg inh -8%, ELG1 repair inh 18µM*, TDP1 cell noCPT 16µM*, 12-LOX inh 0% and Gal4-VP16 FLuc -12%.
Screening N#CC(C#N)=Cc1ccc(OC(=O)c2ccccn2)cc1 returned DT40 TDP1 CPT -7%, RORg inh 13µM*, ELG1 repair inh 15%, TDP1 cell noCPT -25%, 12-LOX inh -18% and Gal4-VP16 FLuc -25%.
`CC1CCc2c(cc(-c3ccccc3)n2-c2ccc(C(=O)NC(C)C)cc2)C1` (centres undefined) gave DT40 TDP1 CPT inconclusive, TDP1 cell noCPT 21µM* and 12-LOX inh -10%.
`COc1ccc(OCCn2c(C(C)Oc3ccccc3)nc3ccccc32)cc1` (centres undefined) gave DT40 TDP1 CPT inconclusive, TDP1 cell noCPT inconclusive and 12-LOX inh -22%.
`Cc1c(C=O)c2ccccc2n1CCOc1ccccc1F` gave DT40 TDP1 CPT 23µM*, RORg inh inconclusive, ELG1 repair inh -1%, TDP1 cell noCPT 10µM*, 12-LOX inh 0% and Gal4-VP16 FLuc inconclusive.
For Cc1ccc(S(=O)(=O)N[C@H]2CO[C@H]3[C@@H]2OC[C@@H]3n2nnnc2Oc2ccc(-n3ccnc3)cc2)cc1 the results were 12-LOX inh 25%.
`COc1ccc(C2=NS(=O)(=O)N(C)C(C(=O)NCc3ccccc3)=C2)cc1OC` gave DT40 TDP1 CPT inconclusive, RORg inh 8%, ELG1 repair inh inconclusive, TDP1 cell noCPT inconclusive, 12-LOX inh -8% and Gal4-VP16 FLuc -5%.
`O=C(CCCC1=NS(=O)(=O)c2ccccc2N1)N1CCN(c2ccccc2)CC1` gave DT40 TDP1 CPT inconclusive, RORg inh 23%, ELG1 repair inh inconclusive, TDP1 cell noCPT inconclusive, 12-LOX inh 0% and Gal4-VP16 FLuc -8%.
Screening CC(=O)c1cccc(Nc2nc(-c3ccccc3Cl)nc3ccccc23)c1 returned DT40 TDP1 CPT 15µM*, TDP1 cell noCPT 10µM* and 12-LOX inh 26%.
For O=C(Nc1cccc(OCc2ccc(F)cc2)c1)c1ccncc1 the results were 12-LOX inh 32%.
Cc1ccc(NC(=O)c2c(C)oc(C)c2C)c(O)c1 was read as 12-LOX inh 41%.
O=C(NCCN1CCC(n2c(=O)[nH]c3ccccc32)CC1)C(c1ccccc1)c1ccccc1 was read as DT40 TDP1 CPT 16µM*, TDP1 cell noCPT 16µM* and 12-LOX inh inconclusive.
CCOC(=O)C1C(C(=O)OC)=C(c2ccc(F)cc2)c2ccccc2N1S(=O)(=O)C(F)(F)F (centres undefined) was read as DT40 TDP1 CPT inconclusive, RORg inh -15%, ELG1 repair inh inconclusive, TDP1 cell noCPT inconclusive, 12-LOX inh -29% and Gal4-VP16 FLuc 1%.
Screening C/C(=N\NC(=O)Cc1cccc2ccccc12)c1cccc(NC(=O)c2ccc(Cl)cc2)c1 returned 12-LOX inh 9%.
For CCCSc1oc(-c2ccco2)nc1S(=O)(=O)c1ccc(Cl)cc1 the results were DT40 TDP1 CPT inconclusive, TDP1 cell noCPT inconclusive and 12-LOX inh 40µM*.
COc1ccccc1-c1nc2nccc(-c3ccc4c(c3)OCCCO4)n2n1 was read as 12-LOX inh 28%.
`CSc1ccccc1NC(=O)c1ccccn1` gave DT40 TDP1 CPT 1.3µM*, RORg inh 0.45µM*, ELG1 repair inh inconclusive, TDP1 cell noCPT 2.1µM*, 12-LOX inh 9% and Gal4-VP16 FLuc 1.3µM*.
`O=C(Cn1nc2c(cc1=O)CCCCC2)Nc1nc(-c2ccccn2)cs1` gave 12-LOX inh 102%.
For CCC(=O)OCCNc1cc(Sc2nccn2C)c2nonc2c1[N+](=O)[O-] the results were DT40 TDP1 CPT 1µM*, RORg inh 4.5µM*, ELG1 repair inh -27%, TDP1 cell noCPT 2.3µM*, 12-LOX inh inconclusive and Gal4-VP16 FLuc 4µM*.
